We go through 63 molecules from PubChem BioAssay AID1851 (National Center for Advancing Translational Sciences (NCATS), 2009).

Molecules are shown by their SMILES. Among all 16,000 compounds or so, about 4,000 (25%) were called active. About 26% were inconclusive and are not listed. The call rests on the fitted dose curve; in most records, active means well fitted curve in the direction sought with a large enough effect; inconclusive means small, poorly fitted or top-dose-only effect, or effect the other way; inactive means no such curve, though single readings can be large or run the other way. The list is a sample of the results.
On the % scale 0 is the no-effect control and ±100 the full control effect.

The target in this assay is Cytochrome P450 2C9 (Homo sapiens) (UniProt P11712). The experiment in a line: Cytochrome panel assay with activity outcomes. The note with it: recombinant CYP, pro-luciferin dealkylation, luminescence, p450-cyp2c9; series mostly up to 57.1 µM; activity, negative = inhibition: at the top concentration.
Sequence of Cytochrome P450 2C9 (Homo sapiens) (P11712 whole entry, looked up): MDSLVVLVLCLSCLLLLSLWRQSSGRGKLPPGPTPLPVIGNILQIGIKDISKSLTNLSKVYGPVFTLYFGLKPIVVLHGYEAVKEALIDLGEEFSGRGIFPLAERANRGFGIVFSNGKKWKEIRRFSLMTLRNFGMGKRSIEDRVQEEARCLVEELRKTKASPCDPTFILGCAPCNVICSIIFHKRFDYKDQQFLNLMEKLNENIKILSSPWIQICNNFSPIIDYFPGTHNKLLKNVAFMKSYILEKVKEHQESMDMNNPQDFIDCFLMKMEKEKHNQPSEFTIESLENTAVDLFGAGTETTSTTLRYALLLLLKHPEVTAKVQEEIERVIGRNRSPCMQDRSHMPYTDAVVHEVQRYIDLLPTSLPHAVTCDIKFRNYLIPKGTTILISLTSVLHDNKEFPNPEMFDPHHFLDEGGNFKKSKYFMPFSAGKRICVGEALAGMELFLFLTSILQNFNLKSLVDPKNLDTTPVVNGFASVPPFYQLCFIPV
For `Cc1ccc(NC(=O)c2ccccc2C(=O)O)cc1C`, the activity, negative = inhibition is -16.6% [at 11.4 µM] (inactive).

Consider `CC12CS(=O)(=O)CC1SC(=S)N2c1ccccn1` (stereo not drawn), for which the “activity, negative = inhibition” value is -20.9% (inactive).

On to `CN(C)CN1CSC(=S)N(CN(C)C)C1`, for which the AC50 is 3.16 µM (active).

On to `CCn1c(C)cc(/C=C2\NC(=O)N(Cc3ccc(Cl)cc3)C2=O)c1C`, for which the “activity, negative = inhibition” value was -25.1% (inactive).

On to `CCOc1ccc(C2C(C(=O)O)c3ccccc3C(=O)N2CCN2CCOCC2)cc1` (stereo not drawn), for which the “activity, negative = inhibition” value is 7.76% (inactive).

`CC(C)(C)N(NC(=O)c1ccccc1)C(=O)c1cccc(C(=O)N(NC(=O)c2ccccc2)C(C)(C)C)c1`: the AC50 was 15.8 µM (active).

Regarding `O=C(Oc1ccccc1)N1CCC2(CCCN(c3ccc(-c4ccccc4)cc3)C2)CC1`, the “activity, negative = inhibition” value was 17.5% (inactive).

Regarding `CC(C)C(NC(=O)C1CCCCC1)C(=O)NC1CCN(Cc2ccccc2)CC1` (stereo not drawn), the “activity, negative = inhibition” value is 7.86% (inactive).

Take `COc1cc2nncc(SCc3ccc(Cl)c(Cl)c3)c2cc1OC`: the activity, negative = inhibition is -3.4% [at 11.4 µM] (inactive).

Regarding `NC(=Nc1ccccc1)NC(=O)c1nc(Cl)c(N)nc1N`, the “activity, negative = inhibition” value is -6.89% (inactive).

Turning to `CCn1cc(C(=O)NCC(=O)OC)c2cc(OC)c(OC)cc2c1=O`, the “activity, negative = inhibition” value was -29.2% (inactive).

For the molecule `Nc1ncnc2c1nc(-c1ccccc1)n2[C@H]1O[C@@H](CO)[C@@H](O)[C@H]1O`, the activity, negative = inhibition was 9.27% [at 11.4 µM] (inactive).

For `Cc1cccc2cc(CN(Cc3ccccc3)C(=O)c3cccc(F)c3)c(Cl)nc12`, the AC50 was 2.24 µM (active).

Consider `COCCNC(=O)COc1ccc(Oc2ccccc2)cc1`, for which the AC50 was 0.316 µM (active).

As for `CC(=O)Nc1ccc(NC(=O)C/C(C)=N/NC(=O)C(=O)N2CCCC2)cc1`, the “activity, negative = inhibition” value is 8.88% (inactive).

As for `CC(C)N=c1scc(-c2ccco2)n1/N=C/c1ccc(O)c(O)c1`, the AC50 is 11.2 µM (active).

Turning to `COc1ccc(N(CC(=O)NN=C2CCCC2)S(=O)(=O)c2ccccc2)cc1`, the AC50 is 10 µM (active).

Take `Cc1oc(-c2ccccc2F)nc1CS(=O)(=O)CC(=O)NCCCN(C)C1CCCCC1`: the “activity, negative = inhibition” value was -21.4% (inactive).

In the case of `C/C(=N\Nc1nnc(-c2ccccc2)c(-c2ccccc2)n1)c1cccc([N+](=O)[O-])c1`, the concentration at half-maximal activity (AC50) was 20 µM (active).

Regarding `O=C(NCC1CCC(C(=O)O)CC1)OCc1ccccc1` (stereo not drawn), the “activity, negative = inhibition” value was 1.84% (inactive).

For the molecule `CCOc1ccc(N2CC(C(=O)NCc3cccc(C)c3)CC2=O)cc1` (stereo not drawn), the AC50 is 12.6 µM (active).

On to `C(=Nc1cnc2ccccc2c1)c1ccc2ccccc2n1`, for which the activity, negative = inhibition was 3.29% [at 11.4 µM] (inactive).

As for `O=S(=O)(c1ccccc1)N1CCC2(CCN(c3ncccn3)CC2)CC1`, the “activity, negative = inhibition” value is 16.3% (inactive).

Consider `Cc1cc(=O)[nH]c(-n2[nH]c3c(c2=O)CCCC3)n1`, for which the “activity, negative = inhibition” value was -22.4% (inactive).

Consider `COC(=O)[C@@]1(Cc2ccccc2)[C@H]2c3cc(C(=O)N4CCCC4)n(Cc4ccc(C(F)(F)F)nc4)c3C[C@H]2CN1C(=O)c1ccccc1`, for which the AC50 was 5.01 µM (active).

On to `Cc1nn(-c2ccccc2)c2c1C(c1ccc(O)c(O)c1)N1C(=N2)C(Nc2ccccc2)=Nc2ccccc21` (stereo not drawn), for which the concentration at half-maximal activity (AC50) is 1.26 µM (active).

Take `Cc1ccc(NC(=O)c2ccc(CSc3nnc(-c4ccncc4)n3C)cc2)cc1`: the “activity, negative = inhibition” value is -29.8% (inactive).

For the molecule `COC(=O)[C@@]1(Cc2ccc(OC)cc2)[C@H]2c3cc(C(=O)N4CCCC4)n(Cc4ccc(Cl)c(C(F)(F)F)c4)c3C[C@H]2CN1C(=O)c1ccccc1`, the AC50 was 20 µM (active).

On to `CO[C@H]1COC(=O)C/C=C\[C@H](C)[C@@H](OC)COC(=O)[C@H](Cc2ccccc2)NC(=O)C/C=C\[C@@H]1C`, for which the activity, negative = inhibition is -2.12% [at 11.4 µM] (inactive).

Regarding `CN(C)C(=O)c1ccc(-c2ccc3ncnc(Nc4ccccc4)c3c2)cc1`, the activity, negative = inhibition is 15.4% [at 2.29 µM] (inactive).

Consider `Cc1ccccc1NS(=O)(=O)c1ccc2[nH]cc(C(=O)N(C)Cc3ccco3)c(=O)c2c1`, for which the half-maximal activity concentration (AC50) is 12.6 µM (active).

In the case of `Cc1ccc(Nc2ccc(-n3ccnc3)nn2)cc1C`, the AC50 is 0.0794 µM (active).

Consider `CC(C)(C)CC(C)(C)c1ccc(O)c(C[N+](C)(C)[O-])c1`, for which the activity, negative = inhibition was 0.733% [at 11.4 µM] (inactive).

On to `COCCn1c(=O)c(-c2cc(F)cc(F)c2)nc2cnc(N(C)C)nc21`, for which the AC50 result is “inactive”.

On to `Nc1nc(N)c2nn(-c3ccc(C(=O)O)cc3)nc2n1`, for which the activity, negative = inhibition is 7.68% [at 11.4 µM] (inactive).

Consider `CCOC(=O)COc1c(OC)cc(Cl)cc1C1Nc2ccccc2C(=O)N1c1cccc(C)c1` (stereo not drawn), for which the AC50 is 0.708 µM (active).

Consider `CC(=O)c1c(C)nc(-c2ccccc2)n1O`, for which the “activity, negative = inhibition” value is -12.8% (inactive).

For the molecule `COc1ccc2[nH]cc(CCNc3ccnc(-c4ccc(C(=O)N(C)C)cc4)n3)c2c1`, the activity, negative = inhibition was -14% [at 2.29 µM] (inactive).

Consider `COc1ccc2c(c1)nc(SCC(=O)c1ccc(Br)s1)n2C`, for which the AC50 is 15.8 µM (active).

Take `O=C1OCC(c2ccccc2)=C1c1ccc(S(=O)(=O)N2CCOCC2)s1`: the AC50 was 12.6 µM (active).

Consider `Cc1cccc(-n2nnc3cnn(C)c3c2=O)c1`, for which the “activity, negative = inhibition” value was -26.3% (inactive).

As to `O=C(Nn1cnc2ccccc2c1=O)c1ccc(F)cc1Cl`, the “activity, negative = inhibition” value was 13.4% (inactive).

Regarding `c1ccc(-c2cccc(N3CC[C@@]4(CCCNC4)C3)c2)cc1`, the “activity, negative = inhibition” value is -21.2% (inactive).

Take `Cc1ccc(C(C2C(=O)CC(C)(C)CC2=O)C2C(=O)CC(C)(C)CC2=O)s1`: the half-maximal activity concentration (AC50) is 28.2 µM (active).

As to `O=C(O)/C=C\C(=O)NCc1ccccc1`, the AC50 entry is “inactive”.

Take `O=C(COc1ccc(Br)cc1)Nc1ccc([N+](=O)[O-])cn1`: the “activity, negative = inhibition” value is -16.4% (inactive).

Consider `COc1ccc(COC(=O)N/N=C2/C[C@@H](O)[C@@H](O)[C@@H]3[C@@H]4C(=O)N(C(C)(C)C)C(=O)[C@H]4CC[C@H]23)cc1`, for which the activity, negative = inhibition was 20.6% [at 11.4 µM] (inactive).

Consider `Cc1nc2c([nH]1)c(=O)n(C)c(=O)n2Cc1ccco1`, for which the “activity, negative = inhibition” value is 13.3% (inactive).

As to `S=C(Nc1ccccc1)Nc1ccccc1C#Cc1ccccc1`, the concentration at half-maximal activity (AC50) was 3.98 µM (active).

For the molecule `O=C(Nc1ccccc1)/C(=C\c1ccncc1)NC(=O)c1ccccc1`, the AC50 was 0.2 µM (active).

In the case of `CCOc1ccc(CN(C(=O)c2oc3ccccc3c2C)C2CCS(=O)(=O)C2)cc1` (stereo not drawn), the AC50 was 8.91 µM (active).

Turning to `Cc1noc(C)c1-c1nccc(Nc2ccc(F)cc2)n1`, the activity, negative = inhibition was 25.8% [at 2.29 µM] (inactive).

Regarding `CN(C)CCNC(=O)C1CCCNC1=O` (stereo not drawn), the AC50 entry was “inactive”.

With `Cc1nc2cnc(Oc3cccc(Cl)c3)nc2n(C[C@H]2CCCO2)c1=O`, the “activity, negative = inhibition” value is -12.1% (inactive).

Take `Cc1noc(C)c1-c1ccc2ncnc(NCc3cccs3)c2c1`: the activity, negative = inhibition is -7.45% [at 2.29 µM] (inactive).

With `CCCC(=O)Nc1ccc(C(=O)NNC(=S)NC(=O)c2cccs2)cc1`, the AC50 was 20 µM (active).

For `CC1(C)CC(NCc2ccc3c(c2)OCO3)CCO1` (stereo not drawn), the AC50 result is “inactive”.

For the molecule `COc1ccc(CNc2ccnc(-c3ccccc3CN(C)C)n2)c(OC)c1`, the activity, negative = inhibition was 10.2% [at 2.29 µM] (inactive).

For the molecule `CCCC(=O)Nc1nnc(SCC(=O)NCc2cccs2)s1`, the “activity, negative = inhibition” value was -19.5% (inactive).

For the molecule `Cc1occc1C(=O)NNC(=O)Cc1ccccc1`, the “activity, negative = inhibition” value was -8.8% (inactive).

Regarding `c1cncc(CNc2cc(-c3ccoc3)ncn2)c1`, the activity, negative = inhibition is 2% [at 2.29 µM] (inactive).

For the molecule `COc1cccc([C@@H]2Oc3ccc(OC)cc3/C(=N/O[C@@H](C)CN3CCCCc4nc(C)c(C)cc43)[C@@H]2O)c1`, the half-maximal activity concentration (AC50) is 1.58 µM (active).

For the molecule `Cn1cccc1C(=O)N1CCC2(CC1)CN(Cc1ccc(C#N)cc1)C2`, the “activity, negative = inhibition” value was 17.7% (inactive).
